This note sets out measurements from the supplement of paper PMC6411743.

Holding throughout (experiment): NP40-soluble protein abundance relative to vehicle (solubility fold change) (ratio); higher = more soluble protein in presence of AMP-PNP
One assay deals with T1, GALNS (UniProt P34059).
T1 sequence (whole entry): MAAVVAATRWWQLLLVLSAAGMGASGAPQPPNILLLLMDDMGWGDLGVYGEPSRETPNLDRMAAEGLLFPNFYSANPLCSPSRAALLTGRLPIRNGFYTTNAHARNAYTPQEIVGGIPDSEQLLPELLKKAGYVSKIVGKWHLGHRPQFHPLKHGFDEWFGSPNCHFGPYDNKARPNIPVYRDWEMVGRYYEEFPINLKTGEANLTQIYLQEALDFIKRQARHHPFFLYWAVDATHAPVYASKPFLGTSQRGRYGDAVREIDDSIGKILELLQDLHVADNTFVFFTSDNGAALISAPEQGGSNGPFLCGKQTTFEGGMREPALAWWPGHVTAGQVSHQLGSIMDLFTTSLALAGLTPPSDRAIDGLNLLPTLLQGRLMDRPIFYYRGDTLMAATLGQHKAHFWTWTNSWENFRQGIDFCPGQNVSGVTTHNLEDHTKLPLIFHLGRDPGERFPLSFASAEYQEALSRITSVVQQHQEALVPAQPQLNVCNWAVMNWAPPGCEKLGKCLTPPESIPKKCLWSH
The essentials: (§1)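 Each value is a fold change relative to the detergent-processed vehicle, calculated per replicate from vsn-normalised intensities. Jurkat crude lysate received eight concentrations (0.1 to 10 mM) for 10 min at room temperature and 3 min at 37 °C, then was solubilised in 0.8% NP40 with benzonase (60 min, 4 °C). The ultracentrifuged supernatant was TMT-labelled and run by LC-MS/MS in three independent experiments.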

The target of a further assay is T2, MFN2 (UniProt O95140).
T2 sequence (whole entry): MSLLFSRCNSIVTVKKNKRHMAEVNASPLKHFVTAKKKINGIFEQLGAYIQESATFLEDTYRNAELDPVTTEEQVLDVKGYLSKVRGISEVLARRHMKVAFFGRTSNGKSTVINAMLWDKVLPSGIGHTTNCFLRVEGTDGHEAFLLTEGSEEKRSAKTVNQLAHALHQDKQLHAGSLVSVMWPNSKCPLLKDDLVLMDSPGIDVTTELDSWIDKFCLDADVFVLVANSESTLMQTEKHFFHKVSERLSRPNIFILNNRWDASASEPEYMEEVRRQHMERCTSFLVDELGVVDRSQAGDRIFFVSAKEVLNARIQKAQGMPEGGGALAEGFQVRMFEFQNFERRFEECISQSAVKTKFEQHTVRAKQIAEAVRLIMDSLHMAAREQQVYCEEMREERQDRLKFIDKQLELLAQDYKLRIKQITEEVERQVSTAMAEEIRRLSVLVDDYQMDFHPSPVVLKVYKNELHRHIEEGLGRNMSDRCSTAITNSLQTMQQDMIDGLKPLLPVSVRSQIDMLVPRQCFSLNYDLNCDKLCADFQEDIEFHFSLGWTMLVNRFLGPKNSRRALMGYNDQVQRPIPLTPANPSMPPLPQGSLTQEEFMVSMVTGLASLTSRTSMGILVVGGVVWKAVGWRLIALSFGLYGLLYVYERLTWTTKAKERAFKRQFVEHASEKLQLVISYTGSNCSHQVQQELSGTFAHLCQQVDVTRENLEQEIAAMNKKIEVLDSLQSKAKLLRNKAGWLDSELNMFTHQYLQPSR
Put shortly: as §1

A further assay has as its target T3, PPM1F (UniProt P49593).
T3 sequence (whole entry): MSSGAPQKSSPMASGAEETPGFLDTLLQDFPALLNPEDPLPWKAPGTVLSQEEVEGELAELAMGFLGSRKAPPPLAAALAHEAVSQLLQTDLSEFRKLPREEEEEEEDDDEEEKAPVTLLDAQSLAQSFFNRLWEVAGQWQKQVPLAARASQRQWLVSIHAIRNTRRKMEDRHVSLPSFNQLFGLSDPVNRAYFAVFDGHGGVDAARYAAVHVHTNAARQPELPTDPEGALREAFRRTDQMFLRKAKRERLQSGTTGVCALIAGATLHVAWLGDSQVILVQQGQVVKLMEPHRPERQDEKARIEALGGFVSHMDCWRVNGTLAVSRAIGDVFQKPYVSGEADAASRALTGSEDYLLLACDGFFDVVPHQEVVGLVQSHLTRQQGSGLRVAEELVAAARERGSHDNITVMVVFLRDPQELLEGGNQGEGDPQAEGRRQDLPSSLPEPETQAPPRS
Put shortly: as §1

± gives the standard deviation of the averaged measurements. Of roughly 6,200 targets only a part is listed; those with the largest changes were picked by preference.

Consider `Nc1ncnc2c1ncn2[C@@H]1O[C@H](COP(=O)(O)OP(=O)(O)NP(=O)(O)O)[C@@H](O)[C@H]1O` [adenylyl imidodiphosphate], for which the NP40-soluble protein abundance was found to be 0.986 ± 0.018 with GALNS (concentration: 1mM); 0.972 ± 0.011 in the assay with GALNS (concentration: 2mM); 0.957 ± 0.04 in the assay with GALNS (concentration: 4mM); 0.963 ± 0.019 with GALNS (concentration: 6mM); 0.933 ± 0.034 in the assay with GALNS (concentration: 8mM); 0.975 ± 0.027 in the assay with GALNS (concentration: 10mM). Moreover, the NP40-soluble protein abundance stood at 1.01 ± 0.064 in the assay with MFN2 (concentration: 1mM); 0.956 ± 0.032 with MFN2 (concentration: 2mM); 1.01 ± 0.074 in the assay with MFN2 (concentration: 4mM); 0.965 ± 0.037 in the assay with MFN2 (concentration: 6mM); 0.986 ± 0.049 in the assay with MFN2 (concentration: 8mM); 0.989 ± 0.024 in the assay with MFN2 (concentration: 10mM). Also, the NP40-soluble protein abundance came out at 1.028 ± 0.0057 with PPM1F (concentration: 1mM); 1.019 ± 0.0062 with PPM1F (concentration: 2mM); 1.03 ± 0.011 with PPM1F (concentration: 4mM); 1.014 ± 0.0081 with PPM1F (concentration: 6mM); 1.02 ± 0.013 with PPM1F (concentration: 8mM); 1.04 ± 0.018 with PPM1F (concentration: 10mM).
